Screening data (PubChem)
Sampled rows, rich in hits. Any-hit rate of the full collection: about 21%.
SARS PLpro yeast: SARS-CoV PLP inhibition in yeast | S. cerevisiae expressing SARS-CoV PLpro, growth rescue | Potency, µM (doses to about 32.9 µM), without a hit: at the top dose activity, positive = growth rescue, hits mostly activators | 330,000 compounds, 0.19% hits | AID 485353; calls by dose curve; also: potency is read from the fitted curve at half-maximal effect; 0% is about no effect; nearly all actives have a fitted effect of over 55% in size
Shiga toxin inh: inhibitors of Shiga toxin in Vero cells; 290,000 compounds, 9.2% hits; inhibition, % at 38.7 µM; Vero cells, Shiga toxin protein synthesis inhibition reporter; AID 2315; in the data active = inhibition mostly above about 28%, no sharp cut-off; inactive = mostly below about 43%; also: 0% is about no effect
Pf growth 48h: inhibits P. falciparum growth in the first generation, 48 h; P. falciparum luciferase growth in erythrocytes, 48 h; Potency, µM (titrated, usually from 28.7 µM), for inactives: at the highest dose activity change, negative = inhibition, hits mostly inhibitors; 310,000 compounds, 5.9% hits; AID 504832; also: potency is read from the fitted curve at half-maximal effect; % is scaled to controls: 0 for no effect and ±100 for the full control effect
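Luciferase-expressing P. falciparum in infected erythrocytes (2% hematocrit, 0.1% parasitemia final) in RPMI 1640/0.5% Albumax were exposed to compound for 48 hours at 37 C, 5% CO2; growth read as luminescence.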
Pf growth 96h: P. falciparum growth inhibition at 96 hours; P. falciparum luciferase reporter growth, 96 h; Potency, µM (titrated, usually from 28.7 µM), for the others: at the highest dose activity change, negative = inhibition, usual class: inhibitors; 320,000 compounds, 6.9% hits; also: potency is read from the fitted curve at half-maximal effect; % is scaled to controls: 0 for no effect and ±100 for the full control effect
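Luminescence readout: decreased luciferase signal marks inhibited growth of reporter-expressing P. falciparum in infected red cells (2% hematocrit, 0.05% parasitemia final), exposed to compound two generations (96 h, 37 C, 5% CO2).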
Cycloheximide cs: counter-screen for Shiga toxin inhibitors: cycloheximide protein synthesis inhibition; cell reporter, cycloheximide protein synthesis inhibition counterscreen; max response, %; 300,000 compounds, 12% hits; AID 2314; in the data active = max response mostly above about 13%, no sharp cut-off; inactive = mostly below about 14%; also: read at 38.3 µM for the half of the compounds with a filed dose; 0% is about no effect
NS1 function inh: inhibitors of influenza NS1 protein function | Potency, µM (highest dose often 46.1 µM), for inactives: at the highest dose activity, positive = more growth | 270,000 compounds, 0.4% hits; calls by dose curve; also: potency is read from the fitted curve at half-maximal effect; actives are rising curves; nearly all actives have a fitted effect of over 50% in size
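In this qHTS, NS1 from influenza A is expressed in budding yeast, where it slows growth. Cells are switched from glucose to 2% galactose medium (pH 6.0, -URA), treated with compound, and growth recovery is read at OD600.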
Active calls of the source: *; u = inconclusive; x = not tested or not shown. Unless noted, calls follow the shape of the dose curve; as a rule, active = well fitted inhibition curve with a large enough effect; inconclusive = small, poorly fitted or top-dose-only effect, or another doubt; inactive = no such curve, though single readings can be large or run the other way.

SMILES	SARS PLpro yeast	Shiga toxin inh	Pf growth 48h	Pf growth 96h	Cycloheximide cs	NS1 function inh
CC(=O)N1CCOCCOCCN(C(C)=O)CCOCCOCC1	-0.4%	3.4	34.7%	19.9%	6.7	4.8%
CSc1ncc(-c2ccc(Cl)cc2)[nH]1	-13.9%	75.8*	254.7%	193.4%	45.4*	1.6%
COc1cccc(C(=O)c2ncc(C(F)(F)F)cc2Cl)c1	-1.2%	33.9*	-25.7%	u	28.4	x
Cc1cnc(C(=O)O)c[n+]1[O-]	x	-4.4	-8.8%	-10.4%	-2.5	x
O=C(CSc1ccccn1)N1CCc2ccccc21	-1.6%	115.9*	388.9%	-0.3%	40.2*	x
COc1ccc(NC(=O)c2c(N)cnn2C)cc1	-1.2%	24.6	42.8%	u	18.1*	-2.8%
Cc1cc(C)c2cc(CN(CC3CCCO3)S(=O)(=O)c3ccc4c(c3)OCCO4)c(=O)[nH]c2c1 (stereo unspecified)	1.8%	7.6	u	x	-1.1	5.5%
COc1ccc(S(=O)(=O)N2CCOCC2)cc1NC(=O)CCc1cc(OC)c(OC)c(OC)c1	1.5%	x	u	u	x	x
CCCN(C(=O)c1ccco1)c1nnc(-c2cccc(C)c2)s1	-1.2%	72.2*	3.4%	30.1%	61.1*	2.5%
CCN(CC)C(=O)C1CCCN(C(=O)c2oc3ccc(C)cc3c2C)C1 (stereo unspecified)	-2.5%	12.3	17.9%	28.5%	14.1	-5.7%
Cc1ccnc2nc(C(=O)OCC(=O)NC3CCCC(C)C3C)nn12 (stereo unspecified)	4.2%	x	5.7%	-27.1%	x	x
Nc1ccccc1C(=O)NNC(=O)C(=O)/C=C(\O)c1ccccc1	-0.8%	53.4*	166.1%	166.9%	32.6*	6.5%
O=C(Cc1ccc([N+](=O)[O-])cc1)N1CCc2ccccc2C1	-6.4%	10.2	-4.0%	u	-3.2	1.3%
COc1ccc(Cn2c(C3CC3)nc3ccc(NC(=O)c4cccnc4)cc3c2=O)cc1	-1.2%	54.1*	u	0.3%	21.6*	3.3%
CCOC(=O)Cc1nc2ccccc2o1	0.4%	52.8	10.3%	3.29µM*	15.2*	x
Cc1cccc(-c2noc(-c3cc4ccccc4oc3=O)n2)c1	0.2%	84.9*	5.9%	16.3%	29.4*	-5.2%
Cc1ccc2cc3cc(C(=O)N4CCN(C(=O)c5ccco5)CC4)sc3nc2c1	-3.0%	27.6	u	6.3%	18.9*	-8.0%
O=C(Cc1cccs1)Nc1nc2c(s1)CCCC2	-21.0%	131.9*	43.4%	6.2%	53.9*	-31.8%
CC(=O)c1c(C)oc2c1C(=O)c1ccccc1C2=O	25.7%	22.5	u	-29.3%	-2.7	-15.6%
COc1ccc(CCC(C)N(C)Cc2ccccc2)cc1 (stereo unspecified)	-0.1%	-13.1	7.4%	u	-2.2	0.6%
COc1ccc(/C=C2\SC(=Nc3ccccc3)NC2=O)cc1	-3.0%	-5.2	u	u	-3.1	4.8%
O=[N+]([O-])C(Br)(CO)CO	x	x	4.8%	11.0%	x	x
COc1cc(C)c(NC(=O)C(=S)NCCc2ccccc2)cc1C	0.9%	-19.2	0.8%	2.33µM*	-3.1	-5.1%
NCc1ccccc1COc1ccccc1	-1.9%	3.0	11.9%	-2.2%	3.8	-2.3%
CCOc1ccccc1CNC(=O)c1nn(CC)cc1[N+](=O)[O-]	-16.3%	-5.6	-14.7%	u	-5.1	3.8%
SMILES	SARS PLpro yeast	Shiga toxin inh	Pf growth 48h	Pf growth 96h	Cycloheximide cs	NS1 function inh
O=C(Nc1nn[nH]n1)C12CC3CC(CC(C3)C1)C2	14.2%	31.7	-1.5%	x	-4.6	10.6%
O=C1N(Cc2cccc(Cl)c2)C[C@@H]2C[C@@H](c3cccc4ncccc34)N3CCC[C@@]123	-0.6%	20.2	1.65µM*	20.6%	4.3	-11.2%
Cc1ccc(S(=O)(=O)N2CCN(C(=O)C3CCN(C(=O)c4ccc(F)cc4)CC3)CC2)c(C)c1	-0.5%	x	13.1µM*	u	x	x
CCOC(=O)c1c(C)[nH]c(C(=O)N/N=C\c2ccccc2Cl)c1C	10.6%	21.3	u	9.28µM*	20.4*	5.9%
CC(=O)Nc1ccc(N(C)C)cc1[N+](=O)[O-]	5.4%	8.1	2.62µM*	0.0%	23.9	-3.7%
O=C(NCc1ccccc1)NC12CC3CC(CC(C3)C1)C2	1.7%	32.7	-7.1%	13.6%	-2.5	-3.6%
C=C(C)C(=O)Nc1nnc(-c2cccs2)s1	-15.8%	81.4*	3.7%	28.3%	21.4*	-12.1%
Cc1ccccc1NC(=O)CCS(=O)(=O)c1ccc(Br)s1	-4.7%	23.7	11.6%	264.5%	7.2	-3.8%
Cc1ccc(C)c(NC(=O)CCCCCCCCCCC2COCCO2)c1 (stereo unspecified)	11.2µM*	-14.2	-3.6%	13.1µM*	-8.5	6.3%
COc1ccc(-c2nnn(CC(=O)N(Cc3ccco3)C(C(=O)NCC3CCCO3)c3ccco3)n2)cc1 (stereo unspecified)	2.0%	-12.5	3.1%	31.4%	0.7	-1.6%
Cc1ccc(Oc2ccc(OCC(=O)NC(CC(C)C)C(=O)O)cc2)cc1 (stereo unspecified)	-1.6%	-5.4	-15.8%	24.6%	0.7	x
COCCN=C1NN=C(c2cc(C)n(CC3CCCO3)c2C)CS1 (stereo unspecified)	0.3%	29.4	u	9.28µM*	-3.3	12.1%
C[n+]1cccc2c(Br)ccc([O-])c21	-0.1%	-7.6	u	2.33µM*	-1.1	2.4%
Cn1cc(CCNCc2cn[nH]c2-c2ccc(-c3ccccc3)cc2)cn1	-2.4%	54.0*	u	-20.3%	30.8*	5.0%
COc1ccc2cc(C(=O)C3CCCN(C(=O)c4cccnc4)C3)ccc2c1 (stereo unspecified)	-0.5%	32.3	13.7%	11.7µM*	-1.4	-3.2%
CN1CCN(CCCN2c3ccccc3Sc3ccccc32)CC1	x	-11.8	x	x	-1.9	x
Cc1cc(NC(=S)N(CCCN2CCOCC2)Cc2ccco2)ccc1Cl	-10.6%	12.6	u	u	5.3	2.5%
Cc1ccc(C(=O)Nc2cccc(S(=O)(=O)N3CCCC3)c2)o1	-1.4%	x	u	u	x	x
Cn1c(CC(=O)Nc2ccccc2F)nnc1SCC(=O)Nc1ccccc1Br	-0.1%	5.1	4.7%	44.1%	2.6	-61.1%
